Reference: PubChem BioAssay (NCI)
This is part of a sample that, as a whole, favours compounds with a hit. Of some 79,000 tested, about 15% had one in any assay. Activity calls are given as the source filed them. No stated cut-off is given here; in the data, active means growth inhibition above about 70%; inactive means the rest.

Tests used:
[1] = NCI Yeast Anticancer Drug Screen. Data for the rad52 strain (AID 147);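 further: 0% = growth of vehicle-treated control cultures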; settings: S. cerevisiae rad52 mutant growth inhibition, active compounds read high
Outline: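 Inhibition of yeast growth, referenced to vehicle controls, was the measured output for a strain with defective DNA damage repair.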

[2] = NCI Yeast Anticancer Drug Screen. Data for the wt1 strain (AID 149);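 further: 0% = growth of vehicle-treated wt1 cultures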; settings: S. cerevisiae wt1 strain (SPY 50644) growth inhibition, active compounds read high
Outline: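 Each compound is tested on wt1 yeast and the loss of growth versus vehicle gives the inhibition value.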

[3] = NCI Yeast Anticancer Drug Screen. Data for the rad50EPP+ strain (AID 151);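 further: 0% = growth of vehicle-treated control cultures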; settings: S. cerevisiae rad50 mutant strain, active compounds read high
Outline: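 Genetically defined yeast (rad50EPP+, DNA damage repair alteration) is grown with compound, and inhibition of growth is expressed relative to vehicle-treated controls.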

[4] = NCI Yeast Anticancer Drug Screen. Data for the mgt1 strain (AID 153); settings: S. cerevisiae mgt1 mutant growth inhibition, active compounds read high
Outline: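 In the mgt1 strain, test compounds were added and growth inhibition was determined relative to vehicle-treated controls.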

[5] = NCI Yeast Anticancer Drug Screen. Data for the rad50 strain (AID 155);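 further: 0% = growth of vehicle-only cultures of the same strain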; settings: S. cerevisiae rad50 strain growth inhibition, active compounds read high
Outline: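 Vehicle-treated cultures provide the reference for the growth inhibition reported for compound-exposed, repair-deficient yeast.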

[6] = NCI Yeast Anticancer Drug Screen. Data for the mec2-1 strain (AID 157); settings: S. cerevisiae mec2-1 strain, active compounds read high
Outline: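 Each compound was tested on mec2-1 yeast, a strain altered in DNA damage repair or cell cycle control. Growth inhibition is reported relative to vehicle.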

[7] = NCI Yeast Anticancer Drug Screen. Data for the rad14 strain (AID 159);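 further: 0% = growth of vehicle-treated control cultures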; settings: S. cerevisiae rad14 strain growth inhibition, active compounds read high
Outline: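 Inhibition of growth is reported for a repair-deficient yeast mutant following compound treatment, calculated relative to cultures that received vehicle.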

[8] = NCI Yeast Anticancer Drug Screen. Data for the sgs1 mgt1 strain (AID 161);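 further: 0% = growth of cultures given vehicle only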; settings: S. cerevisiae sgs1 mgt1 strain, active compounds read high
Outline: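 Mutant yeast exposed to compound; growth scored against vehicle-only wells.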

[9] = NCI Yeast Anticancer Drug Screen. Data for the CLN2oe strain (AID 163);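 further: 0% = growth of vehicle-only control cultures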; settings: S. cerevisiae CLN2oe strain, active compounds read high
Outline: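 First, the altered yeast strain was treated with each compound; second, its growth was measured; finally, inhibition was derived by comparison with vehicle controls.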

[10] = NCI Yeast Anticancer Drug Screen. Data for the cln2 rad14 strain (AID 165);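 further: 0% = growth equal to vehicle treated cultures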; settings: S. cerevisiae cln2 rad14 strain, active compounds read high
Outline: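 Test compounds were added to cln2 rad14 yeast cultures; inhibition of growth was then determined by comparison with vehicle treatment.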

[11] = NCI Yeast Anticancer Drug Screen. Data for the bub3 strain (AID 167); settings: S. cerevisiae bub3 mutant strain, active compounds read high
Outline: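 Mutant yeast screening strain plus compound; vehicle-treated cultures serve as the 0% inhibition reference.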

[12] = NCI Yeast Anticancer Drug Screen. Data for the wt2 strain (AID 169); settings: S. cerevisiae wt2 strain growth inhibition, active compounds read high
Outline: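 The panel's yeast strains carry defined changes in DNA repair or cell cycle genes. Each strain is grown with compound, and growth loss is scored relative to vehicle.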

[13] = NCI Yeast Anticancer Drug Screen. Data for the mlh1 strain (AID 171);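 further: 0% = growth of vehicle-treated control cultures of the same strain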; settings: S. cerevisiae mlh1 strain growth inhibition, active compounds read high
Outline: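 Inhibition values reflect reduced yeast growth in the presence of compound, referenced to vehicle controls, using a strain chosen for its alteration in DNA repair or cell cycle control.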

[14] = NCI Yeast Anticancer Drug Screen. Data for the sgs1 strain (AID 173);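 further: 0% = growth of vehicle-only control cultures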; settings: S. cerevisiae sgs1 mutant, active compounds read high
Outline: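 Vehicle-treated cultures served as reference for growth inhibition of a yeast strain altered in DNA damage repair or cell cycle control after compound exposure.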

[15] = NCI Yeast Anticancer Drug Screen. Data for the mlh1 rad18 strain (AID 175); settings: S. cerevisiae mlh1 rad18 strain growth inhibition, active compounds read high
Outline: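 Inhibition values reflect reduced growth of mutant yeast versus vehicle-treated controls following compound exposure; the mutations affect DNA damage repair.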

[16] = NCI Yeast Anticancer Drug Screen. Data for the rad18 strain (AID 177); settings: S. cerevisiae rad18 mutant growth inhibition, active compounds read high
Outline: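 Steps: expose repair-mutant yeast to compound; measure growth; express as inhibition relative to vehicle control.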

[17] = at 5.0 µM (retest, dose inferred, filed as 0.5)
[18] = at 50.0 µM (retest, dose inferred, filed as 5.0)

Measured: growth inhibition

CN(C)CC(CN(C)C)C(=O)/C=C/c1ccc(Cl)cc1Cl
active: [1]; at 33.0 µM 98% | [1]; at 100.0 µM 97% | [2]; at 33.0 µM 98% | [2]; at 100.0 µM 98% | [3]; at 33.0 µM 98% | [3]; at 100.0 µM 98% | [4]; at 33.0 µM 99% | [4]; at 100.0 µM 98% | [5]; [17] 93% | [5]; at 33.0 µM 98% | [5]; [18] 98% | [5]; at 100.0 µM 97% | [6]; at 33.0 µM 98% | [6]; [18] 99% | [6]; at 100.0 µM 98% | [7]; at 33.0 µM 99% | [7]; at 100.0 µM 97% | [8]; [18] 99% | [9]; at 33.0 µM 98% | [9]; at 100.0 µM 97% | [10]; [18] 98% | [11]; at 33.0 µM 98% | [11]; [18] 98% | [11]; at 50.0 µM 99% | [11]; at 100.0 µM 97% | [12]; at 33.0 µM 98% | [12]; at 100.0 µM 98% | [13]; at 33.0 µM 99% | [13]; at 100.0 µM 98% | [14]; at 33.0 µM 98% | [14]; at 100.0 µM 98% | [15]; [18] 99% | [16]; at 33.0 µM 98% | [16]; at 100.0 µM 97%
inactive: [1]; at 1.2 µM 0% | [1]; at 3.7 µM -1% | [1]; at 11.0 µM 14% | [2]; at 1.2 µM -1% | [2]; at 3.7 µM -2% | [2]; at 11.0 µM -6% | [3]; at 1.2 µM -2% | [3]; at 3.7 µM -2% | [3]; at 11.0 µM 6% | [4]; at 1.2 µM -2% | [4]; at 3.7 µM -2% | [4]; at 11.0 µM 3% | [5]; at 1.2 µM -1% | [5]; at 3.7 µM 0% | [5]; at 11.0 µM 13% | [5]; at 50.0 µM 54.5% | [6]; at 1.2 µM -3% | [6]; at 3.7 µM -4% | [6]; [17] 13% | [6]; at 11.0 µM 6% | [6]; at 50.0 µM 42.2% | [7]; at 1.2 µM -2% | [7]; at 3.7 µM -2% | [7]; at 11.0 µM 17% | [8]; [17] 15% | [8]; at 50.0 µM 48.7% | [9]; at 1.2 µM -1% | [9]; at 3.7 µM -3% | [9]; at 11.0 µM -1% | [10]; [17] 0% | [10]; at 50.0 µM 43.8% | [11]; at 1.2 µM -3% | [11]; at 3.7 µM -4% | [11]; [17] -10% | [11]; at 11.0 µM -3% | [12]; at 1.2 µM -2% | [12]; at 3.7 µM -5% | [12]; at 11.0 µM 2% | [13]; at 1.2 µM -3% | [13]; at 3.7 µM -5% | [13]; at 11.0 µM 10% | [14]; at 1.2 µM -2% | [14]; at 3.7 µM -2% | [14]; at 11.0 µM 5% | [15]; [17] 6% | [15]; at 50.0 µM 45% | [16]; at 1.2 µM -4% | [16]; at 3.7 µM -3% | [16]; at 11.0 µM 14%
